Screening results as filed in PubChem BioAssay.
TDP1 cell CPT = growth inhibition of DT40 Tdp1-/-;hTDP1 cells with camptothecin (screen for TDP1 inhibitors); chicken DT40 Tdp1-/-;hTDP1 cells + 20 nM CPT, ATP luminescence, 48 h; Potency, µM (top dose mostly 46.2 µM), hits mostly inhibitors; hit rate 12% among 420,000; note: nearly all actives have a fitted effect of over 55% in size
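Chicken DT40 Tdp1-/- cells stably complemented with human TDP1 were seeded at 400 cells/well in medium containing 20 nM camptothecin, exposed to pin-transferred compounds, and grown at 37 °C for at least 48 hr. Viability was read as ATP luminescence.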
ELG1 DNA repair = inhibitors of ELG1-dependent DNA repair in HEK293T cells. HEK293T ELG1-luciferase reporter, luminescence, 16 h; DNA damage induced by 5-fluorouridine. Potency, µM (top dose mostly 46.1 µM), most hits filed as inhibitors. hit rate 2.3% among 330,000; note: nearly all actives have a fitted effect of over 55% in size
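HEK293T cells expressing luciferase-tagged ELG1 (2,000/well) received 5-Fluorouridine plus compound or DMSO for 16 hr at 37 °C. Luciferase was read by ONE-Glo luminescence after 30 min at room temperature.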
TDP1 block = inhibitors of human tyrosyl-DNA phosphodiesterase TDP1 | Q9NUW8 | recombinant TDP1, AlphaScreen DNA substrate cleavage | Potency, µM (top dose mostly 130 µM), usual class: inhibitors | hit rate 0.28% among 350,000; note: nearly all actives have a fitted effect of over 40% in size
Target sequence (Q9NUW8 whole entry, looked up): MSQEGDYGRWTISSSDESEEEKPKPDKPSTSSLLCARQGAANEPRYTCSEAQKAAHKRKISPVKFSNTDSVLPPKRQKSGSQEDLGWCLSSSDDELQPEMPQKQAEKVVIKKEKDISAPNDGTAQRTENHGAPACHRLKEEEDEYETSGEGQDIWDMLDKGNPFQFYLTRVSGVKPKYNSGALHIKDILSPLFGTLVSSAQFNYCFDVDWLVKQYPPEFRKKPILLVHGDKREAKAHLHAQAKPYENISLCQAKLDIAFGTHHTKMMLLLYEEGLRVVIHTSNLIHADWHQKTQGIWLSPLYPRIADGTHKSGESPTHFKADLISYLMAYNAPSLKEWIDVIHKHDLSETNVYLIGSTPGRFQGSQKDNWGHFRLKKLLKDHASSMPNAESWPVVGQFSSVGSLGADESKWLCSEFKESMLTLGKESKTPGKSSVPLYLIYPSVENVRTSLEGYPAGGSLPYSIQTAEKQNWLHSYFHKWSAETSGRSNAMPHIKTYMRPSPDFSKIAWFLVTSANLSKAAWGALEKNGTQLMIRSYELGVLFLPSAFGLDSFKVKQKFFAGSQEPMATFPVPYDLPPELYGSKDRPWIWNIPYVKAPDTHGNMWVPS
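AlphaScreen read-out: signal falls as enzyme removes the 3' tyrosine-FITC from a 5'-biotinylated DNA oligo (15 nM, 5 min, RT). Enzyme was E. coli-made recombinant Tdp1 at 1 nM, exposed to compound for 15 min beforehand; beads 10 ug/ml, 10 min.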
Giardia killer = kills Giardia lamblia; activity change, % at 7.66 µM, hits read low; hit rate 0.15% among 340,000; Giardia lamblia trophozoite viability; AID 540267; in the data active = activity change below about -80%; inconclusive = between about -30% and that limit;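 note: parasites exposed to compound for two days anaerobically before the ATP read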
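ATP-content bioluminescence gauges trophozoite survival. Cells (100/well) receive compound and incubate anaerobically for 48 hrs at 37 deg C; detection reagent follows for 15-30 min at room temperature.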
TDP1 cell noCPT = qHTS for Inhibitors of human tyrosyl-DNA phosphodiesterase 1 (TDP1): qHTS in cells in absence of CPT; DT40 Tdp1-/- hTDP1 cells, no CPT, ATP luminescence, 48 h; Potency, µM (titrated, usually from 46.2 µM), usual class: inhibitors; hit rate 15% among 420,000; AID 686978, 2013; note: nearly all actives have a fitted effect of over 55% in size
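Compound effects on proliferation are scored in DT40 Tdp1-/-;hTDP1 cells in the absence of CPT. ATP levels (CellTiter-Glo luminescence) are recorded after a ≥48 hr, 37 °C incubation.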
IL-1B inflam inh = inhibitors of inflammasome signaling (IL-1 beta secretion); AID 743279; hit rate 4.7% among 360,000; activity change, % at 57.5 µM; THP-1 LPS/ATP IL-1B secretion, AlphaLISA, 16 h; active compounds read low; in the data active = activity change below about -50%; inconclusive = mostly about -30% to -49%
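THP-1 cells pretreated 1 hr with compounds (up to 57.5 uM final), then stimulated with LPS (250 ng/mL final) plus ATP (1.25 mM final); secreted IL-1B measured by AlphaLISA after 16 hr, decreased signal indicating inhibition.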
Numbers stand for hits; 0 = inactive; ? = inconclusive; - = no result given. The list is not random: actives were taken first. Their share in the collection is about 19%. Unless noted, calls come from the whole dose curve; as a rule, active = well fitted curve in the direction sought with a large enough effect; inconclusive = small, poorly fitted or top-dose-only effect, or another doubt; inactive = no such curve, though single readings can be large; an effect the other way counts as inactive or inconclusive.

SMILES	TDP1 cell CPT	ELG1 DNA repair	TDP1 block	Giardia killer	TDP1 cell noCPT	IL-1B inflam inh
C/C=C(\C)C(=O)NCCN1C2=NC[C@H](C(C)C)N2C[C@@H]1Cc1ccc(OC)cc1	?	0	0	0	0	0
CCOC(=O)c1ccc(NC(=O)COc2ccccc2CNCCc2ccccc2)cc1	?	26µM	0	0	?	-88
COc1ccc(CCN(C)CCC(=O)Nc2cccc(C)c2)cc1OC	0	0	0	0	0	0
Cc1ccc(C(=O)C2(C)C3c4cc(Br)ccc4OC(=O)C32C(=O)c2ccco2)cc1 (stereo not given)	0	0	0	0	?	0
COc1ccccc1NS(=O)(=O)c1cc(NC(=O)C2CCCC2)ccc1N1CCOCC1	14.6µM	0	0	0	?	0
CC(C)c1ccc(CC(=O)N2CCC2(C)C(=O)Nc2ccccc2)cc1 (stereo not given)	?	-	-	-	?	0
COc1cc(C(=O)NC(=S)N(CCc2ccccc2)CCc2ccccc2)cc(OC)c1OC	23.1µM	18.4µM	0	0	20.6µM	0
O=C1N(Cc2cccc(Cl)c2)C[C@@H]2C[C@@H](c3cccc4ncccc34)N3CCC[C@@]123	23µM	?	0	0	23µM	-74
O=C(NC(c1ccc(-c2ccccc2)cc1)c1cnccn1)C1CCN(Cc2cccs2)CC1 (stereo not given)	?	-	-	-	?	0
O=S(=O)(NCCS(=O)(=O)N1CCN(c2cccc(Cl)c2)CC1)c1ccc(F)cc1	0	-	0	-	21µM	-
COc1ccc(-n2c(C)cc(/C=C3/SC(=S)N(C)C3=O)c2C)cc1	21µM	?	0	0	18µM	0
O=C1CCCC2=C1C(c1cccs1)Nc1ccc3ncccc3c12 (stereo not given)	16µM	0	0	0	?	0
Cc1cc(C)c(OCC(=O)Nc2cccc(NC(=O)c3ccco3)c2)c(Br)c1	23µM	?	0	0	13µM	-55
O=C(/C=C/c1cccs1)c1ccc(N2CCOCC2)cc1	?	?	0	?	?	-69.4
Cc1ccc(-n2nc(-c3ccc(F)cc3)c3cnc4cc5c(cc4c32)OCO5)cc1C	0	-	0	-	0	-
CC1(C)Oc2ccc3ccc(=O)oc3c2/C(=C/Nc2cccc(O)c2)C1=O	?	?	0	0	21µM	-84
O=C(/C=C/c1ccc(S(=O)(=O)NCc2ccco2)cc1)NCc1ccccc1Cl	?	0	0	0	18µM	?
COc1ccc(C2(C)NC(=O)N(CC(=O)Nc3ccc4ccccc4c3)C2=O)cc1OC (stereo not given)	0	?	0	0	?	-55
COc1ccccc1CCNC(=O)CCSc1nc(-c2ccco2)cc(C(F)(F)F)n1	23µM	?	0	0	?	0
Cc1ccc(S(=O)(=O)N2CCOCC2)cc1NC(=O)Cn1c(=O)ccn(Cc2ccccc2)c1=O	0	-	-	0	0	0
COc1cc(CC(=O)Nc2c(-c3ccccc3)[nH][nH]c2=O)cc(OC)c1	0	-	-	-	0	0
Cc1ccc(NCc2ccc(O)c3ncccc23)cc1	?	0	0	0	?	0
Cc1cc(C)cc(Nc2cc(C(=O)NCCCN(C)C3CCCCC3)c3ccccc3n2)c1	4.61µM	-	0	-	3.26µM	-
O=C(NC(=S)N1CCCCC1)c1cccs1	?	0	0	0	14.6µM	0
CNC(=S)N1CCN(S(=O)(=O)c2ccc3ccccc3c2)CC1	0	0	0	0	0	0
COc1cccc(C(=O)NC2=NC(c3ccccc3F)CC(=O)N2)c1 (stereo not given)	0	-	0	-	0	-
Cc1ccc(C(=O)CSC2=C(C#N)C(c3ccco3)C3=C(CC(C)(C)CC3=O)N2)cc1 (stereo not given)	13µM	?	0	0	10µM	-85
Cc1ccc(C)c(N2CCN(C3CCCCC3NS(=O)(=O)c3ccccc3)CC2)c1 (stereo not given)	7.3µM	0	0	0	4.6µM	0
